# Residue numbers refer to the chain shown, from its start.
# How the values were obtained:
# Experiment in all cases: PBM; 200 nM protein, PBS
# Conditions in all cases: dsDNA, one strand shown
# HOXB4 [1] = target: HOXB4 (Homo sapiens, UniProt P17483 148-234)
# VENTX [2] = target: T1, VENTX (Homo sapiens, UniProt O95231 78-163, R121Q)
# T1 sequence: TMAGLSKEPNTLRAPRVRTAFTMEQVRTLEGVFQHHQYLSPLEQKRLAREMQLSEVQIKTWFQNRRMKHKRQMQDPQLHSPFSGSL
# VENTX [3] = target: T2, VENTX (Homo sapiens, UniProt O95231 78-163)
# T2 sequence: T1 sequence with Q44R
# VENTX [4] = target: T3, VENTX (Homo sapiens, UniProt O95231 78-163, Y115F)
# T3 sequence: T1 sequence with Y38F, Q44R
# HOXB4 [5] = target: HOXB4 (Homo sapiens, UniProt P17483 148-234, V174I)
# HOXB9 [6] = target: HOXB9 (Homo sapiens, UniProt P17482 171-250, T197M)
# HOXB9 [7] = target: HOXB9 (Homo sapiens, UniProt P17482 171-250)
# HOXB9 [8] = target: HOXB9 (Homo sapiens, UniProt P17482 171-250, R186Q)
# HOXC9 [9] = target: HOXC9 (Homo sapiens, UniProt P31274 178-260, K195R)
# NKX2-6 = target: T4, NKX2-6 (Homo sapiens, UniProt A6NCS4 118-204, R150C)
# T4 sequence: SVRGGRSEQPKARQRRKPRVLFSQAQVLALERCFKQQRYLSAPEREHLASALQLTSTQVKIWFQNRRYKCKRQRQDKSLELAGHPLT
# HOXC9 [10] = target: HOXC9 (Homo sapiens, UniProt P31274 178-260)
# HOXD13 [11] = target: HOXD13 (Homo sapiens, UniProt P35453 263-343, T313R)
# HOXC9 [12] = target: HOXC9 (Homo sapiens, UniProt P31274 178-260, R193K)
# HOXD13 [13] = target: HOXD13 (Homo sapiens, UniProt P35453 263-343)
# HOXD13 [14] = target: HOXD13 (Homo sapiens, UniProt P35453 263-343, T313A)
# HOXC9 [15] = target: HOXC9 (Homo sapiens, UniProt P31274 178-260, R222W)
# HOXC10 [16] = target: HOXC10 (Homo sapiens, UniProt Q9NYD6 254-340)
# HOXB6 [17] = target: HOXB6 (Homo sapiens, UniProt P17509 132-218, K202E)
# HOXC10 [18] = target: HOXC10 (Homo sapiens, UniProt Q9NYD6 254-340, K271E)
# HOXB6 [19] = target: HOXB6 (Homo sapiens, UniProt P17509 132-218)
# HOXA4 [20] = target: HOXA4 (Homo sapiens, UniProt Q00056 201-287, W262R)
# HOXA7 [21] = target: HOXA7 (Homo sapiens, UniProt P31268 116-202)
# HOXA2 [22] = target: HOXA2 (Homo sapiens, UniProt O43364 129-215, R185T)
# HOXA4 [23] = target: HOXA4 (Homo sapiens, UniProt Q00056 201-287, R217L)
# HOXA2 [24] = target: HOXA2 (Homo sapiens, UniProt O43364 129-215, R185K)
# HOXA4 [25] = target: HOXA4 (Homo sapiens, UniProt Q00056 201-287)
# VAX1 [26] = target: VAX1 (Homo sapiens, UniProt Q5SQQ9 86-172)
# VAX1 [27] = target: VAX1 (Homo sapiens, UniProt Q5SQQ9 86-172, T142I)
# HOXA2 [28] = target: HOXA2 (Homo sapiens, UniProt O43364 129-215, Y150S)
# HOXA7 [29] = target: HOXA7 (Homo sapiens, UniProt P31268 116-202, W177C)
# HOXA4 [30] = target: HOXA4 (Homo sapiens, UniProt Q00056 201-287, W262F)
# HOXA2 [31] = target: HOXA2 (Homo sapiens, UniProt O43364 129-215)
# VAX1 [32] = target: VAX1 (Homo sapiens, UniProt Q5SQQ9 86-172, K157R)
# Chain of VAX1 (Homo sapiens, UniProt Q5SQQ9 86-172, K157R) (Q5SQQ9 86-172 K157R): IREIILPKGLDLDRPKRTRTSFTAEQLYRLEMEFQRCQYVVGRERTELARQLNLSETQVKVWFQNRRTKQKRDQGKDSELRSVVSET
# Chain of HOXB4 (Homo sapiens, UniProt P17483 148-234, V174I) (P17483 148-234 V174I): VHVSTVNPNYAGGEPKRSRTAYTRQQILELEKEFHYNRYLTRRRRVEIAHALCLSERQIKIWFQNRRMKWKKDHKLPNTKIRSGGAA
# Chain of HOXB4 (Homo sapiens, UniProt P17483 148-234) (P17483 148-234): as the sequence (P17483 148-234 V174I) above, with I27V counted along it
# Chain of HOXB6 (Homo sapiens, UniProt P17509 132-218, K202E) (P17509 132-218 K202E): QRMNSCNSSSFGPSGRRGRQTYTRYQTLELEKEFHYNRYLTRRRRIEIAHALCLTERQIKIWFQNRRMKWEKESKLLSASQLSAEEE
# Chain of HOXB9 (Homo sapiens, UniProt P17482 171-250, R186Q) (P17482 171-250 R186Q): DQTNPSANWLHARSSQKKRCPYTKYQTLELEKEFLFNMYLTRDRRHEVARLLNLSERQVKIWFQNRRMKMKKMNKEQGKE
# Chain of HOXB9 (Homo sapiens, UniProt P17482 171-250) (P17482 171-250): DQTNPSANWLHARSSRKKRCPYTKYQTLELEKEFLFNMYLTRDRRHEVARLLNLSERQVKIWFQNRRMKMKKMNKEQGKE
# Chain of HOXB9 (Homo sapiens, UniProt P17482 171-250, T197M) (P17482 171-250 T197M): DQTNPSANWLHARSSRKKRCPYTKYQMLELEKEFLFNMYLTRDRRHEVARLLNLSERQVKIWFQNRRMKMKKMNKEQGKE
# Chain of HOXB6 (Homo sapiens, UniProt P17509 132-218) (P17509 132-218): as the sequence (P17509 132-218 K202E) above, with E71K counted along it
# Chain of HOXA7 (Homo sapiens, UniProt P31268 116-202, W177C) (P31268 116-202 W177C): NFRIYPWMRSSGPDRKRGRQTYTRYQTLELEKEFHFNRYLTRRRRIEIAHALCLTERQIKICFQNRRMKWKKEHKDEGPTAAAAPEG
# Chain of HOXA7 (Homo sapiens, UniProt P31268 116-202) (P31268 116-202): as the sequence (P31268 116-202 W177C) above, with C62W counted along it
# Chain of HOXA4 (Homo sapiens, UniProt Q00056 201-287) (Q00056 201-287): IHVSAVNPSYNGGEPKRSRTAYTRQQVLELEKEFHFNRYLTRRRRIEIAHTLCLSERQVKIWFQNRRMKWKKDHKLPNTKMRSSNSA
# Chain of VAX1 (Homo sapiens, UniProt Q5SQQ9 86-172, T142I) (Q5SQQ9 86-172 T142I): as the sequence (Q5SQQ9 86-172 K157R) above, with T57I, R72K counted along it
# Chain of HOXA4 (Homo sapiens, UniProt Q00056 201-287, R217L) (Q00056 201-287 R217L): as the sequence (Q00056 201-287) above, with R17L counted along it
# Chain of HOXD13 (Homo sapiens, UniProt P35453 263-343, T313A) (P35453 263-343 T313A): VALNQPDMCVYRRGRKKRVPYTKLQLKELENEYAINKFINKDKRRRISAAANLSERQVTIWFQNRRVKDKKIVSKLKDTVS
# Chain of HOXA4 (Homo sapiens, UniProt Q00056 201-287, W262R) (Q00056 201-287 W262R): as the sequence (Q00056 201-287) above, with W62R counted along it
# Chain of HOXC10 (Homo sapiens, UniProt Q9NYD6 254-340, K271E) (Q9NYD6 254-340 K271E): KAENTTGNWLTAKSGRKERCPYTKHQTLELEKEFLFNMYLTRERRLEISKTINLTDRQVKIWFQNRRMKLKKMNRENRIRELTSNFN
# Chain of HOXC9 (Homo sapiens, UniProt P31274 178-260, R222W) (P31274 178-260 R222W): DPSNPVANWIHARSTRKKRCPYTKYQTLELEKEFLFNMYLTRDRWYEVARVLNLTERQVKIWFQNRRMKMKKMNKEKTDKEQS
# Chain of VAX1 (Homo sapiens, UniProt Q5SQQ9 86-172) (Q5SQQ9 86-172): as the sequence (Q5SQQ9 86-172 K157R) above, with R72K counted along it
# Chain of HOXA2 (Homo sapiens, UniProt O43364 129-215, R185T) (O43364 129-215 R185T): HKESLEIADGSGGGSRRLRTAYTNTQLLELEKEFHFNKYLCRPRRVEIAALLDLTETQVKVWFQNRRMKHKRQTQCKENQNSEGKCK
# Chain of HOXC9 (Homo sapiens, UniProt P31274 178-260) (P31274 178-260): as the sequence (P31274 178-260 R222W) above, with W45R counted along it
# Chain of HOXC9 (Homo sapiens, UniProt P31274 178-260, R193K) (P31274 178-260 R193K): as the sequence (P31274 178-260 R222W) above, with R16K, W45R counted along it
# Chain of HOXC10 (Homo sapiens, UniProt Q9NYD6 254-340) (Q9NYD6 254-340): as the sequence (Q9NYD6 254-340 K271E) above, with E18K counted along it
# Chain of HOXA2 (Homo sapiens, UniProt O43364 129-215) (O43364 129-215): as the sequence (O43364 129-215 R185T) above, with T57R counted along it
# Chain of HOXD13 (Homo sapiens, UniProt P35453 263-343, T313R) (P35453 263-343 T313R): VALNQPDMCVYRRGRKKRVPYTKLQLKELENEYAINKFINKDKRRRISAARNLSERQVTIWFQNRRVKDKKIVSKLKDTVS
# Chain of HOXA2 (Homo sapiens, UniProt O43364 129-215, R185K) (O43364 129-215 R185K): as the sequence (O43364 129-215 R185T) above, with T57K counted along it
# Chain of HOXA4 (Homo sapiens, UniProt Q00056 201-287, W262F) (Q00056 201-287 W262F): as the sequence (Q00056 201-287) above, with W62F counted along it
# Chain of HOXA2 (Homo sapiens, UniProt O43364 129-215, Y150S) (O43364 129-215 Y150S): as the sequence (O43364 129-215 R185T) above, with Y22S, T57R counted along it
# Chain of HOXD13 (Homo sapiens, UniProt P35453 263-343) (P35453 263-343): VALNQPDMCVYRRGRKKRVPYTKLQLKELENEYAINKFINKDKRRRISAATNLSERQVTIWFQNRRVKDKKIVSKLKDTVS
# Chain of HOXC9 (Homo sapiens, UniProt P31274 178-260, K195R) (P31274 178-260 K195R): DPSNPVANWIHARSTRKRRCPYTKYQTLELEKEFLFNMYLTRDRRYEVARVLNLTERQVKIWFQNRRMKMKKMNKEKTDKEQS
sequence,measurement,setting,value
CGCAGACC,binding signal,HOXB4 [1],"7.32 upbm affinity estimate (log intensity, higher = more binding, comparable within an allelic series)"
same,binding signal,VENTX [2],"8.16 upbm affinity estimate (log intensity, higher = more binding, comparable within an allelic series)"
same,binding signal,VENTX [3],"7.99 upbm affinity estimate (log intensity, higher = more binding, comparable within an allelic series)"
same,binding signal,VENTX [4],"8.12 upbm affinity estimate (log intensity, higher = more binding, comparable within an allelic series)"
same,binding signal,HOXB4 [5],"7.36 upbm affinity estimate (log intensity, higher = more binding, comparable within an allelic series)"
CGGTTCCC,binding signal,HOXB4 [1],"7.65 upbm affinity estimate (log intensity, higher = more binding, comparable within an allelic series)"
same,binding signal,HOXB9 [6],"8.58 upbm affinity estimate (log intensity, higher = more binding, comparable within an allelic series)"
same,binding signal,HOXB9 [7],"8.52 upbm affinity estimate (log intensity, higher = more binding, comparable within an allelic series)"
same,binding signal,HOXB4 [5],"7.57 upbm affinity estimate (log intensity, higher = more binding, comparable within an allelic series)"
same,binding signal,HOXB9 [8],"8.49 upbm affinity estimate (log intensity, higher = more binding, comparable within an allelic series)"
CGGGCTAG,binding signal,HOXB4 [1],"7.46 upbm affinity estimate (log intensity, higher = more binding, comparable within an allelic series)"
same,binding signal,VENTX [2],"7.92 upbm affinity estimate (log intensity, higher = more binding, comparable within an allelic series)"
same,binding signal,HOXC9 [9],"9.53 upbm affinity estimate (log intensity, higher = more binding, comparable within an allelic series)"
same,binding signal,VENTX [3],"7.75 upbm affinity estimate (log intensity, higher = more binding, comparable within an allelic series)"
same,binding signal,VENTX [4],"7.71 upbm affinity estimate (log intensity, higher = more binding, comparable within an allelic series)"
same,binding signal,HOXB4 [5],"7.53 upbm affinity estimate (log intensity, higher = more binding, comparable within an allelic series)"
same,binding signal,NKX2-6,"9.48 upbm affinity estimate (log intensity, higher = more binding, comparable within an allelic series)"
same,binding signal,HOXC9 [10],"9.6 upbm affinity estimate (log intensity, higher = more binding, comparable within an allelic series)"
same,binding signal,HOXD13 [11],"9.56 upbm affinity estimate (log intensity, higher = more binding, comparable within an allelic series)"
same,binding signal,HOXC9 [12],"9.51 upbm affinity estimate (log intensity, higher = more binding, comparable within an allelic series)"
same,binding signal,HOXD13 [13],"9.47 upbm affinity estimate (log intensity, higher = more binding, comparable within an allelic series)"
same,binding signal,HOXD13 [14],"9.73 upbm affinity estimate (log intensity, higher = more binding, comparable within an allelic series)"
same,binding signal,HOXC9 [15],"9.67 upbm affinity estimate (log intensity, higher = more binding, comparable within an allelic series)"
CGTGCCTC,binding signal,HOXB4 [1],"7.37 upbm affinity estimate (log intensity, higher = more binding, comparable within an allelic series)"
same,binding signal,HOXB9 [6],"8.3 upbm affinity estimate (log intensity, higher = more binding, comparable within an allelic series)"
same,binding signal,HOXC10 [16],"10 upbm affinity estimate (log intensity, higher = more binding, comparable within an allelic series)"
same,binding signal,HOXB6 [17],"8.93 upbm affinity estimate (log intensity, higher = more binding, comparable within an allelic series)"
same,binding signal,HOXB9 [7],"8.2 upbm affinity estimate (log intensity, higher = more binding, comparable within an allelic series)"
same,binding signal,HOXB4 [5],"7.39 upbm affinity estimate (log intensity, higher = more binding, comparable within an allelic series)"
same,binding signal,HOXC10 [18],"9.99 upbm affinity estimate (log intensity, higher = more binding, comparable within an allelic series)"
same,binding signal,HOXB9 [8],"8.24 upbm affinity estimate (log intensity, higher = more binding, comparable within an allelic series)"
same,binding signal,HOXB6 [19],"8.84 upbm affinity estimate (log intensity, higher = more binding, comparable within an allelic series)"
CTTAATGA,binding signal,HOXB4 [1],"13.3 upbm affinity estimate (log intensity, higher = more binding, comparable within an allelic series)"
same,binding signal,VENTX [2],"11.8 upbm affinity estimate (log intensity, higher = more binding, comparable within an allelic series)"
same,binding signal,HOXA4 [20],"10.7 upbm affinity estimate (log intensity, higher = more binding, comparable within an allelic series)"
same,binding signal,HOXA7 [21],"11.3 upbm affinity estimate (log intensity, higher = more binding, comparable within an allelic series)"
same,binding signal,VENTX [4],"11.7 upbm affinity estimate (log intensity, higher = more binding, comparable within an allelic series)"
same,binding signal,HOXB6 [17],"9.94 upbm affinity estimate (log intensity, higher = more binding, comparable within an allelic series)"
same,binding signal,HOXA2 [22],"12.8 upbm affinity estimate (log intensity, higher = more binding, comparable within an allelic series)"
same,binding signal,HOXA4 [23],"12.5 upbm affinity estimate (log intensity, higher = more binding, comparable within an allelic series)"
same,binding signal,HOXB4 [5],"13.9 upbm affinity estimate (log intensity, higher = more binding, comparable within an allelic series)"
same,binding signal,HOXA2 [24],"13.4 upbm affinity estimate (log intensity, higher = more binding, comparable within an allelic series)"
same,binding signal,HOXA4 [25],"14 upbm affinity estimate (log intensity, higher = more binding, comparable within an allelic series)"
same,binding signal,VAX1 [26],"13.3 upbm affinity estimate (log intensity, higher = more binding, comparable within an allelic series)"
same,binding signal,VAX1 [27],"13.1 upbm affinity estimate (log intensity, higher = more binding, comparable within an allelic series)"
same,binding signal,HOXA2 [28],"10.8 upbm affinity estimate (log intensity, higher = more binding, comparable within an allelic series)"
same,binding signal,HOXA7 [29],"8.84 upbm affinity estimate (log intensity, higher = more binding, comparable within an allelic series)"
same,binding signal,HOXA4 [30],"12.1 upbm affinity estimate (log intensity, higher = more binding, comparable within an allelic series)"
same,binding signal,HOXA2 [31],"12.7 upbm affinity estimate (log intensity, higher = more binding, comparable within an allelic series)"
same,binding signal,VAX1 [32],"13.1 upbm affinity estimate (log intensity, higher = more binding, comparable within an allelic series)"
same,binding signal,HOXB6 [19],"11.6 upbm affinity estimate (log intensity, higher = more binding, comparable within an allelic series)"
